Test in all cases: universal protein binding microarray (PBM); transcription factors of Arabidopsis thaliana; high values mean tight binding
Details in all cases: protein: recombinant; tags: GST; chain copies: 2; dsDNA, one strand shown

Assay [1] deals with T1, GST-ANAC092(1-176) (Arabidopsis thaliana, UniProt Q9FKA0 1-176).
T1 sequence: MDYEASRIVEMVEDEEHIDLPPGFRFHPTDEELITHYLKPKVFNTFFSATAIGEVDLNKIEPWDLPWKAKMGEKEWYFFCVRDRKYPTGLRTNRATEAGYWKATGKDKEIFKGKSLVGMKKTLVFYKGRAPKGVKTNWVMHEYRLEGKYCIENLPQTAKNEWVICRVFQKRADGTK
In outline:
(§1)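 Binding is expressed as the normalised enrichment score (E-score). Proteins carrying a GST tag, whether NAC-domain, full-length or DNA-binding-domain forms, were induced in cells, and zinc acetate was added for zinc-finger proteins. After purification on glutathione–Sepharose 4B and quantification by A280 or anti-GST western blot, each was applied in duplicate at 200 to 500 nM final to custom all-10-mer Agilent 4 × 180K arrays made double-stranded by primer extension. Gapped and ungapped 8-mers were scored.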

The target in assay [2] is T2, GST-ANAC019 NAC domain (Arabidopsis thaliana, UniProt Q9C932 14-162).
T2 sequence: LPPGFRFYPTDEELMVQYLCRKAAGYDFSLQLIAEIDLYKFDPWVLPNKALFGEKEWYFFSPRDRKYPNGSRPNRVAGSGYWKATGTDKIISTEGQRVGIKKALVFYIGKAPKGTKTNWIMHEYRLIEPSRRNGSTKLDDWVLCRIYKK
The method, boiled down:
as §1

The target in assay [3] is T3, GST-ANAC055(1-171) (Arabidopsis thaliana, UniProt Q9LDY8 1-171).
T3 sequence: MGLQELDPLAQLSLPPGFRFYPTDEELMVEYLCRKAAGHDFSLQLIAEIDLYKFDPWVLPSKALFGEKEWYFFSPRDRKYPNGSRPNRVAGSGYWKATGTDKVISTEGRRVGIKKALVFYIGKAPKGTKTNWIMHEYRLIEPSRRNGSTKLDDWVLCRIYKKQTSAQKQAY
In outline: as §1

Assay [4] addresses T4, GST-ATAF1 NAC domain (Arabidopsis thaliana, UniProt Q39013 7-158).
T4 sequence: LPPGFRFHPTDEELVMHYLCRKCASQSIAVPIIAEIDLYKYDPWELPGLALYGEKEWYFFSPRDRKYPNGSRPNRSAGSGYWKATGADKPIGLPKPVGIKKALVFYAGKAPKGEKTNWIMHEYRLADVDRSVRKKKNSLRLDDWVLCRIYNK
The method, boiled down: as §1

Assay [5] addresses T5, GST-ANAC092(1-285) full length (Arabidopsis thaliana, UniProt Q9FKA0 1-285).
T5 sequence: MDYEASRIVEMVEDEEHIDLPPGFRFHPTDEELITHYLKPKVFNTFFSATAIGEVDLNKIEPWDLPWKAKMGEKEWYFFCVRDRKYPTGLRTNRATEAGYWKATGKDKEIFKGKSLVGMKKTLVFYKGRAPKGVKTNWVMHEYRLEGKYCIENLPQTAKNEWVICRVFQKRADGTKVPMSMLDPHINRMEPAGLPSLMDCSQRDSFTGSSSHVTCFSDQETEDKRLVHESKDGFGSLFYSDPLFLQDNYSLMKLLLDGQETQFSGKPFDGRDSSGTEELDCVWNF
The method, boiled down: as §1

Assay [6] deals with T6, GST-NAP(1-166) (Arabidopsis thaliana, UniProt O49255 1-166).
T6 sequence: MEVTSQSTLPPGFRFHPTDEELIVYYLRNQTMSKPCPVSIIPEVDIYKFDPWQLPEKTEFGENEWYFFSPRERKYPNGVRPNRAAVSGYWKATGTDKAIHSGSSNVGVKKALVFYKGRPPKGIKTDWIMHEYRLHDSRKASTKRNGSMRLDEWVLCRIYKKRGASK
The method, boiled down: as §1

Assay [7] has as its target T7, GST-NST2(1-184) (Arabidopsis thaliana, UniProt Q9M274 1-184).
T7 sequence: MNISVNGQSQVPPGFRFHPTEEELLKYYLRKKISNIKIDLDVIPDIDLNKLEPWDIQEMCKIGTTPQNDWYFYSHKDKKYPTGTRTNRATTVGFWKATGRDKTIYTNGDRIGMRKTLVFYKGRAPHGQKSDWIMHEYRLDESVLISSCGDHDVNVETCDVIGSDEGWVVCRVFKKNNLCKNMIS
The method, boiled down:
as §1

Assay [8] has as its target T8, GST-NTL8 NAC domain (Arabidopsis thaliana, UniProt Q9XIN7 14-156).
T8 sequence: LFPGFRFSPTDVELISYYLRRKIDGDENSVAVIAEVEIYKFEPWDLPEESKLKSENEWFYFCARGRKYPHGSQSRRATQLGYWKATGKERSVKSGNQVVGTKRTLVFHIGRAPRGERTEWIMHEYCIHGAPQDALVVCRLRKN
The method, boiled down: as §1

In assay [9] the target is T9, GST-SND1(1-203) (Arabidopsis thaliana, UniProt Q9LPI7 1-203).
T9 sequence: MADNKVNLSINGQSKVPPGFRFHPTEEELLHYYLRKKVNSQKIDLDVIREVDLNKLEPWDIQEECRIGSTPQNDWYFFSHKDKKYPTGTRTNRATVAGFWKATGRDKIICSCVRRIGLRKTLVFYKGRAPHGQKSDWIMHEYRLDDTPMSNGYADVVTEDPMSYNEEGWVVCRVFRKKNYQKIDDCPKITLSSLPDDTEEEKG
In outline:
as §1

The target of assay [10] is T10, GST-VND3 NAC domain (Arabidopsis thaliana, UniProt Q9FH59 12-162).
T10 sequence: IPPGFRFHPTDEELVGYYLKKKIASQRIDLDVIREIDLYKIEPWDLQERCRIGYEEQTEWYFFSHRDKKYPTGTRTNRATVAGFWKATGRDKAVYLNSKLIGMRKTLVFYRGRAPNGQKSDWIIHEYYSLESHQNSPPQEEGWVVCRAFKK
The method, boiled down:
as §1

Assay [11] addresses T11, GST-VND7 NAC domain (Arabidopsis thaliana, UniProt Q9C8W9 9-158).
T11 sequence: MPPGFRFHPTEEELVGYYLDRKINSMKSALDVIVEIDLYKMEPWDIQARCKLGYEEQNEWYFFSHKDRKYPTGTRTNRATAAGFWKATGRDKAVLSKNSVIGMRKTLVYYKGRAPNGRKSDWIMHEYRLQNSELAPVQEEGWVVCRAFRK
In outline:
as §1

As to GTAACGTA, the binding signal in [1] is 0.451 E-score; in assay [2], 0.367 E-score; in [3], 0.189 E-score; in assay [4], 0.322 E-score; in assay [5], 0.467 E-score; in assay [6] it was 0.315 E-score. Also, the binding signal in assay [7] was found to be 0.321 E-score; in [8], 0.13 E-score; in assay [9], 0.489 E-score; in assay [10], 0.338 E-score; in [11], 0.402 E-score.

With AGTTACGC, the binding signal in assay [1] was 0.273 E-score; in assay [2] it was 0.134 E-score; in [3], 0.0766 E-score; in assay [4], 0.124 E-score; in assay [5], 0.275 E-score; in assay [6], 0.115 E-score. In addition, the binding signal stood at 0.245 E-score in assay [7], 0.412 E-score in assay [9], 0.103 E-score in assay [10] and 0.0942 E-score in [11].

With ACGGCACG, the binding signal amounted to 0.34 E-score in [1]; 0.291 E-score in assay [2]; 0.34 E-score in assay [3]; 0.286 E-score in assay [4]; 0.404 E-score in assay [5]; 0.324 E-score in [6]. Besides, the binding signal in assay [7] was found to be 0.133 E-score; in assay [9], 0.0651 E-score; in [10] it was 0.217 E-score; in assay [11], 0.233 E-score.

As to CACGACAC, the binding signal in assay [1] was found to be 0.321 E-score; in assay [2] it was 0.41 E-score; in assay [3] it was 0.372 E-score; in [4], 0.338 E-score; in assay [5], 0.355 E-score; in assay [6] it was 0.343 E-score. In addition, the binding signal in assay [7] was 0.134 E-score; in assay [8], 0.0614 E-score; in assay [9], 0.0543 E-score; in assay [10] it was 0.299 E-score; in [11], 0.348 E-score.

As for CTCACGCA, the binding signal in [1] was found to be 0.416 E-score; in assay [2] it was 0.359 E-score; in assay [3], 0.211 E-score; in [4], 0.0962 E-score; in assay [5] it was 0.41 E-score; in [6] it was 0.171 E-score. In addition, the binding signal in assay [7] was determined as 0.22 E-score; in [8], 0.0698 E-score; in [9], 0.286 E-score; in assay [10] it was 0.194 E-score; in [11], 0.193 E-score.

As to AACACGTT, the binding signal was 0.375 E-score in assay [1]; 0.262 E-score in [2]; 0.284 E-score in assay [3]; 0.228 E-score in assay [4]; 0.426 E-score in assay [5]; 0.259 E-score in assay [6]. Also, the binding signal worked out at 0.222 E-score in assay [7]; 0.132 E-score in [8]; 0.202 E-score in assay [9]; 0.281 E-score in [10]; 0.203 E-score in [11].

For the sequence TATACGCA, the binding signal in [1] was 0.311 E-score; in [2], 0.232 E-score; in assay [3], 0.32 E-score; in assay [4] it was 0.231 E-score; in [5], 0.4 E-score; in assay [6], 0.25 E-score. Moreover, the binding signal came to 0.243 E-score in assay [7], 0.298 E-score in assay [9], 0.29 E-score in [10] and 0.102 E-score in assay [11].

The values above are taken from publication PMC4081100, “A DNA-binding-site landscape and regulatory network analysis for NAC transcription factors in Arabidopsis thaliana”.
